Data as given in PubChem BioAssay (NCI).
Compounds without any hit were thinned out: in the full panel of roughly 79,000, 15% have a hit. Active and inactive are the calls of the source. Rule as the data show it: active = growth inhibition above about 70%; inactive = the rest.

How the values were obtained:
[1] = NCI Yeast Anticancer Drug Screen. Data for the rad52 strain (AID 147);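 also: 0% = growth of vehicle-treated control cultures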; conditions: S. cerevisiae rad52 mutant growth inhibition, active compounds read high
Method in brief: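 Here a repair-compromised yeast strain receives each compound; its growth is then quantified and normalised to vehicle-only controls.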

[2] = NCI Yeast Anticancer Drug Screen. Data for the wt1 strain (AID 149);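 also: 0% = growth of vehicle-treated wt1 cultures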; conditions: S. cerevisiae wt1 strain (SPY 50644) growth inhibition, active compounds read high
Method in brief: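 Compounds are added to wt1 yeast cultures. Growth is then measured. Inhibition is expressed relative to vehicle-treated controls.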

[3] = NCI Yeast Anticancer Drug Screen. Data for the rad50EPP+ strain (AID 151);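 also: 0% = growth of vehicle-treated control cultures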; conditions: S. cerevisiae rad50 mutant strain, active compounds read high
Method in brief: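 Read-out is yeast growth inhibition relative to vehicle; cells used were the rad50EPP+ strain.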

[4] = NCI Yeast Anticancer Drug Screen. Data for the mgt1 strain (AID 153); conditions: S. cerevisiae mgt1 mutant growth inhibition, active compounds read high
Method in brief: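 Measured: inhibition of mgt1 yeast growth by compound, normalized to vehicle-treated cultures.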

[5] = NCI Yeast Anticancer Drug Screen. Data for the rad50 strain (AID 155);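 also: 0% = growth of vehicle-only cultures of the same strain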; conditions: S. cerevisiae rad50 strain growth inhibition, active compounds read high
Method in brief: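 Inhibition values express reduced yeast growth in compound-treated cultures relative to vehicle-treated controls.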

[6] = NCI Yeast Anticancer Drug Screen. Data for the mec2-1 strain (AID 157); conditions: S. cerevisiae mec2-1 strain, active compounds read high
Method in brief: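 Using mec2-1 yeast: add compound, measure growth, express inhibition versus vehicle-treated cultures.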

[7] = NCI Yeast Anticancer Drug Screen. Data for the rad14 strain (AID 159);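 also: 0% = growth of vehicle-treated control cultures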; conditions: S. cerevisiae rad14 strain growth inhibition, active compounds read high
Method in brief: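 A mutant yeast strain defective in DNA damage repair is treated with compound; inhibition of its growth is scored against untreated, vehicle-exposed cultures.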

[8] = NCI Yeast Anticancer Drug Screen. Data for the sgs1 mgt1 strain (AID 161);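 also: 0% = growth of cultures given vehicle only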; conditions: S. cerevisiae sgs1 mgt1 strain, active compounds read high
Method in brief: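 Compounds are added to genetically altered yeast, and growth is compared with cultures given vehicle alone to give percent inhibition.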

[9] = NCI Yeast Anticancer Drug Screen. Data for the CLN2oe strain (AID 163);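 also: 0% = growth of vehicle-only control cultures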; conditions: S. cerevisiae CLN2oe strain, active compounds read high
Method in brief: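 Whole-cell yeast growth assay. A strain engineered for altered cell-cycle control received compound, and inhibition relative to vehicle-treated cultures was recorded.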

[10] = NCI Yeast Anticancer Drug Screen. Data for the cln2 rad14 strain (AID 165);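 also: 0% = growth equal to vehicle treated cultures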; conditions: S. cerevisiae cln2 rad14 strain, active compounds read high
Method in brief: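 Yeast strain cln2 rad14, bearing defects in cell cycle control and DNA repair, serves as the test system; values reflect growth inhibition compared with vehicle.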

[11] = NCI Yeast Anticancer Drug Screen. Data for the bub3 strain (AID 167); conditions: S. cerevisiae bub3 mutant strain, active compounds read high
Method in brief: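 Steps: expose the mutant yeast strain to compound; grow alongside vehicle-treated cultures; measure growth; express inhibition against the vehicle cultures.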

[12] = NCI Yeast Anticancer Drug Screen. Data for the wt2 strain (AID 169);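 also: 0% = growth of vehicle-treated yeast cultures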; conditions: S. cerevisiae wt2 strain growth inhibition, active compounds read high
Method in brief: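 Treated yeast vs. vehicle-treated yeast: growth inhibition determined.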

[13] = NCI Yeast Anticancer Drug Screen. Data for the sgs1 strain (AID 173);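 also: 0% = growth of vehicle-only control cultures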; conditions: S. cerevisiae sgs1 mutant, active compounds read high
Method in brief: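 A genetically defined yeast mutant is incubated with the test compound, and its growth is compared to that of the same strain given vehicle.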

[14] = NCI Yeast Anticancer Drug Screen. Data for the mlh1 rad18 strain (AID 175); conditions: S. cerevisiae mlh1 rad18 strain growth inhibition, active compounds read high
Method in brief: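 Steps: expose repair-defective yeast to compound; measure growth; express inhibition against vehicle-treated controls.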

[15] = NCI Yeast Anticancer Drug Screen. Data for the rad18 strain (AID 177); conditions: S. cerevisiae rad18 mutant growth inhibition, active compounds read high
Method in brief: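 Measured value is growth inhibition of a yeast strain bearing a DNA repair alteration, referenced to vehicle-treated cells.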

[16] = NCI Yeast Anticancer Drug Screen. Data for the mlh1 strain (AID 171);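 also: 0% = growth of vehicle-treated control cultures of the same strain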; conditions: S. cerevisiae mlh1 strain growth inhibition, active compounds read high
Method in brief: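 A yeast strain with a defined genetic lesion serves as the test organism. Cultures receive compound or vehicle, and growth is measured.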

[17] = at 5.0 µM (retest, dose inferred, filed as 0.5)
[18] = at 50.0 µM (retest, dose inferred, filed as 5.0)

Measured: growth inhibition

N/C(=N\OC(=O)NC(Cl)=C(Cl)Cl)c1cc(C(F)(F)F)cc(C(F)(F)F)c1
active: [1]; at 100.0 µM 98% | [2]; at 100.0 µM 97% | [4]; at 33.0 µM 74% | [4]; at 100.0 µM 97% | [5]; at 50.0 µM 89% | [5]; at 100.0 µM 97% | [6]; at 50.0 µM 89.3% | [6]; at 100.0 µM 95% | [7]; at 100.0 µM 96% | [8]; [18] 95% | [8]; at 50.0 µM 89.4% | [9]; at 100.0 µM 98% | [10]; [18] 94% | [10]; at 50.0 µM 89% | [11]; [18] 91% | [11]; at 50.0 µM 89.9% | [11]; at 100.0 µM 96% | [12]; at 100.0 µM 96% | [13]; at 100.0 µM 97% | [14]; at 50.0 µM 88% | [15]; at 33.0 µM 72% | [15]; at 100.0 µM 97%
inactive: [1]; at 1.2 µM -14% | [1]; at 3.7 µM -11% | [1]; at 11.0 µM -2% | [1]; at 33.0 µM 64% | [2]; at 1.2 µM 16% | [2]; at 3.7 µM -13% | [2]; at 11.0 µM -19% | [2]; at 33.0 µM 40% | [3]; at 1.2 µM -30% | [3]; at 3.7 µM -48% | [3]; at 11.0 µM -43% | [3]; at 33.0 µM -35% | [3]; at 100.0 µM 17% | [4]; at 1.2 µM -23% | [4]; at 3.7 µM 7% | [4]; at 11.0 µM 6% | [5]; at 1.2 µM -10% | [5]; at 3.7 µM -20% | [5]; [17] 34% | [5]; at 11.0 µM 6% | [5]; at 33.0 µM 59% | [5]; [18] 54% | [6]; at 1.2 µM -33% | [6]; at 3.7 µM -61% | [6]; [17] 36% | [6]; at 11.0 µM -32% | [6]; at 33.0 µM 33% | [6]; [18] 58% | [7]; at 1.2 µM -53% | [7]; at 3.7 µM -36% | [7]; at 11.0 µM -48% | [7]; at 33.0 µM 18% | [8]; [17] -1% | [9]; at 1.2 µM 25% | [9]; at 3.7 µM 11% | [9]; at 11.0 µM 7% | [9]; at 33.0 µM 66% | [10]; [17] 45% | [11]; at 1.2 µM -23% | [11]; at 3.7 µM -9% | [11]; [17] 34% | [11]; at 11.0 µM -30% | [11]; at 33.0 µM 23% | [12]; at 1.2 µM -43% | [12]; at 3.7 µM -32% | [12]; at 11.0 µM -36% | [12]; at 33.0 µM 38% | [13]; at 1.2 µM -22% | [13]; at 3.7 µM -16% | [13]; at 11.0 µM -9% | [13]; at 33.0 µM 68% | [14]; [17] 42% | [14]; [18] 67% | [15]; at 1.2 µM -20% | [15]; at 3.7 µM -21% | [15]; at 11.0 µM -2%

COc1ccc(O)c(/C=N\Nc2ccccc2)c1
inactive: [1]; at 1.2 µM -10% | [1]; at 3.7 µM -11% | [1]; at 11.0 µM -3% | [1]; at 33.0 µM 54% | [1]; at 100.0 µM 55% | [2]; at 1.2 µM -1% | [2]; at 3.7 µM 5% | [2]; at 11.0 µM 11% | [2]; at 33.0 µM 12% | [2]; at 100.0 µM 33% | [3]; at 1.2 µM -8% | [3]; at 3.7 µM -18% | [3]; at 11.0 µM 13% | [3]; at 33.0 µM 50% | [4]; at 1.2 µM -6% | [4]; at 3.7 µM -7% | [4]; at 11.0 µM -6% | [4]; at 33.0 µM -6% | [4]; at 100.0 µM 36% | [5]; at 1.2 µM -14% | [5]; at 3.7 µM -9% | [5]; [17] -124% | [5]; at 11.0 µM -4% | [5]; at 33.0 µM 25% | [6]; at 1.2 µM -6% | [6]; at 3.7 µM -5% | [6]; [17] -52% | [6]; at 11.0 µM -5% | [6]; at 33.0 µM -5% | [6]; [18] -12% | [6]; at 100.0 µM -2% | [7]; at 1.2 µM 0% | [7]; at 3.7 µM -1% | [7]; at 11.0 µM 5% | [7]; at 33.0 µM 30% | [8]; [17] -64% | [8]; [18] -22% | [9]; at 1.2 µM -8% | [9]; at 3.7 µM -9% | [9]; at 11.0 µM -14% | [9]; at 33.0 µM -14% | [9]; at 100.0 µM 21% | [10]; [17] -61% | [10]; [18] -19% | [11]; at 1.2 µM -9% | [11]; at 3.7 µM -9% | [11]; [17] -73% | [11]; at 11.0 µM -9% | [11]; at 33.0 µM 6% | [11]; [18] -4% | [11]; at 100.0 µM 49% | [12]; at 1.2 µM 3% | [12]; at 3.7 µM 8% | [12]; at 11.0 µM 21% | [12]; at 33.0 µM 51% | [16]; at 1.2 µM -13% | [16]; at 3.7 µM -8% | [16]; at 11.0 µM -7% | [16]; at 33.0 µM -2% | [13]; at 1.2 µM -13% | [13]; at 3.7 µM -9% | [13]; at 11.0 µM 11% | [13]; at 33.0 µM 39% | [15]; at 1.2 µM -9% | [15]; at 3.7 µM -8% | [15]; at 11.0 µM -2% | [15]; at 33.0 µM 14% | [15]; at 100.0 µM 54%
active: [3]; at 100.0 µM 70% | [5]; [18] 71% | [5]; at 50.0 µM 99.4% | [5]; at 100.0 µM 73% | [6]; at 50.0 µM 99.3% | [7]; at 100.0 µM 94% | [8]; at 50.0 µM 98.8% | [10]; at 50.0 µM 99% | [11]; at 50.0 µM 98.9% | [12]; at 100.0 µM 96% | [16]; at 100.0 µM 74% | [13]; at 100.0 µM 94%
